Experimental data reported in the OligoGym collection.

molecular target: MED31; test: pooled miR-30 sensor sort-seq; sequence = guide strand; settings: shRNA
Also: reference of the scale not given here.

Sequence | sensor-assay potency score (higher = more potent)
TTGGAGCAGCTCTAACATGTGT | -0.598
TCCAACTCCAACTGAAACCGAA | -1.04
TCGATTTCCAGCATCATCTGTC | 0.22
TTTGCTGTTGCTGCTCTGCCAA | -0.936
TCTAACATGTGTAAACACTGAG | 0.543
AACATGTGTAAACACTGAGGGT | -0.84

molecular target: MEI1; test: as above; settings: shRNA

Sequence | sensor-assay potency score (higher = more potent)
TGGAACAGGACTACTAAGCTGG | 0.124
TTGTGAGCTGTGTCCACTGGGC | -0.159
TTTTCTGATTGCACTGACCATA | -0.486
AAAGGTAACAGACAGAAGCTTG | -0.962
TTGCGCACTAACGACACGCCGG | -1.01
TTCTCTGAATCTCTACTGGAGG | -0.666
ATGGTGAGTATAGACTAGCTGC | -0.611
TAGACTAGCTGCAGGTCTGGGA | -0.257
TAGCACTTTCTCCCAGTCCATC | -1.62
TCTTGCTCTGACACATTCCTGA | 0.143
TTGCTCTGACACATTCCTGAGC | -0.804

molecular target: MEN1; test: as above; settings: shRNA

Sequence | sensor-assay potency score (higher = more potent)
TTCTTCATCTGCACTTGCGACT | -0.844
TAGAGGGACAGGTCGACGGCGC | -0.785
TATGACATCGGAGACCTTCTTC | 0.751
TTCTTCACCAGCTCACGGCTGG | -0.0281
TACTTCAAAGAACTCCTTGTAG | 0.208
TCATCTGCACTTGCGACTGTGC | -1.27
TTCATCTGCACTTGCGACTGTG | 0.123
TAGATCTCCTCGTCTTCCCGGC | -0.0589
TTGTGGTAGAGGGTGAGTGGGT | -0.985
TTGTAGTCCTGGATGACAGTGG | 0.138
TTCAGGTACAGCCAGCTCCGCT | -1.42
TAGTAGGTCTTGGCTGAGGCAA | -1.23

molecular target: MEPCE; test: as above; settings: shRNA

Sequence | sensor-assay potency score (higher = more potent)
TTCAGATGCACCCACTTGGTGA | -1.03
TTGTTGGGGAAGACTGATGTGT | -0.599
TGATGTGTCCGCTCCATCCAAG | -1.38
TAGTAGTTCTTGTAGATCGTTT | -0.407
TAAGAGTCTTTCTCTTGCCATA | -1.25
TTGGATTCGGTAGTAGTTCTTG | 0.313
TAGTATTTGCAATAATTCCCAT | -0.782
TTTCGAACGGTGGTGGTCCCTT | -0.585
TAGTGTCGGATGTTTTGGCGGG | -0.437
TTCTTGTAGATCGTTTCTGTAA | -0.866
TAACTGAGGCAGCTGGAGGGGC | -0.431
